# Source: PubChem BioAssay (EPA / NIEHS)
# Results filed as inconclusive are left out. Active and inactive are the calls of the source. Rule for the calls: active = hit-call score of the fitted dose curve at least 0.9, where 1 is the maximum; inconclusive = response in the unintended direction; inactive = score below 0.9.
# Biological target: Glucocorticoid receptor (Homo sapiens) (UniProt P04150)
# Assay: ATG_GR_TRANS: Attagene TRANS-FACTORIAL HepG2 Assay for human Glucocorticoid Receptor (GR) (AID 2282978);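 note: activators score as hits since higher reporter transcript over DMSO is fitted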
# Settings: HepG2 Attagene TRANS GR reporter, mRNA transcription
# In short: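 Readout is reporter transcript from a chimeric GR-Gal4 acting on GAL4-UAS in transfected human HepG2 liver cells after 24 h exposure, quantified by RT-PCR and capillary electrophoresis. Activation fitted upward against DMSO.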
# Sequence of Glucocorticoid receptor (Homo sapiens) (P04150 whole entry, looked up): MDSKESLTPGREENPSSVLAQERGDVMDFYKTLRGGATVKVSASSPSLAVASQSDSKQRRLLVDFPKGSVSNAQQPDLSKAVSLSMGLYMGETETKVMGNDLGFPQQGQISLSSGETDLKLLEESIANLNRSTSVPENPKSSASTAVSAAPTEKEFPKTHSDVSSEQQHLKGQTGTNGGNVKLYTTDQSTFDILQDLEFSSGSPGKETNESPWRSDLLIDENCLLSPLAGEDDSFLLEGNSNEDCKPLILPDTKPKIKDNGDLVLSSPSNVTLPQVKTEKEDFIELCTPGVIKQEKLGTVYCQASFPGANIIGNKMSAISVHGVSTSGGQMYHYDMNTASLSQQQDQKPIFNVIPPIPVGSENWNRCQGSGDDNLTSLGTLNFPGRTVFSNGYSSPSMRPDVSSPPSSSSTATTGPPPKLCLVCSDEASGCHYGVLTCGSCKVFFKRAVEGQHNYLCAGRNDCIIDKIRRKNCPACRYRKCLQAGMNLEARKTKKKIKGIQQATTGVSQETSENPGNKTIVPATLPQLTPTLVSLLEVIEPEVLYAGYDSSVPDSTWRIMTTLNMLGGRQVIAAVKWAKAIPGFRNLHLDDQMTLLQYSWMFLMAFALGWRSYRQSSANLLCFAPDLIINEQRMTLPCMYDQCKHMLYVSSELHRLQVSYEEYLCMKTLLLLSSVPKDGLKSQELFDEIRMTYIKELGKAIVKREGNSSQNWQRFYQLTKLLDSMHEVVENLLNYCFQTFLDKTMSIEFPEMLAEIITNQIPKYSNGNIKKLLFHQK
SMILES,outcome,AC50
FC(F)(F)C(F)(C(F)(F)F)C(F)(F)C(F)(F)CC1CO1 (centres undefined),inactive,
Clc1ccc(Oc2ccccc2)cc1,inactive,
c1cc2c3c(cccc3c1)CC2,inactive,
CCN(CC)C1CCCCC1,inactive,
Cc1cc(C)c(C(=O)P(=O)(c2ccccc2)c2ccccc2)c(C)c1,inactive,
CCCCC(CC)COP(=O)(Oc1ccccc1)Oc1ccccc1 (centres undefined),inactive,
CCOc1ccc(C(C)(C)COCc2cccc(Oc3ccccc3)c2)cc1,inactive,
CCCCN(CC)C(=O)SCCC,inactive,
COP(=O)(O)OC,inactive,
Nc1ccc(Sc2ccc(N)cc2)cc1,inactive,
O=C(O)C1C(C(=O)O)C2(Cl)C(Cl)=C(Cl)C1(Cl)C2(Cl)Cl (centres undefined),inactive,
Nc1cc2c3c(c1)C(c1ccccc1)=N[C@@H](NC(=O)c1cccnc1)C(=O)N3CC2,inactive,
CCOP(=S)(OCC)SCSCC,inactive,
c1ccc(OP(Oc2ccccc2)Oc2ccccc2)cc1,inactive,
ClC1=C(Cl)C2(Cl)C3C(Cl)C(Cl)CC3C1(Cl)C2(Cl)Cl (centres undefined),,100 µM (active)
CC(Cl)(Cl)C(=O)O,inactive,
OCC(F)(F)OC(F)(F)C(F)(F)OC(F)(F)CO,inactive,
C=CC(=O)OCC(CC)(COC(=O)C=C)COC(=O)C=C,inactive,
CC(Cl)CN(C)C (centres undefined),inactive,
Oc1ccc(I)cc1,inactive,
CO/N=C(/C(=O)OC)c1ccccc1COc1ccccc1C,inactive,
CC1(C)CN=C(NN=C(/C=C/c2ccc(C(F)(F)F)cc2)/C=C/c2ccc(C(F)(F)F)cc2)NC1,inactive,
O=C(O)C(F)(F)OC(F)(F)C(F)(F)OC(F)(F)C(=O)O,inactive,
O=C(O)C=CC(F)(C(F)(F)F)C(F)(F)F,inactive,
